These results are taken from PubChem BioAssay.

Unmarked numbers belong to inactive results.

This test can be described thus: basal CRE-LacZ reporter activity in PC12 – cell-based, unstimulated, primary screen (AID 1145). To be noted: no forskolin, luminescence, 4.5 h, higher = more signal, called active from +8 up or from −8 down.
On to `CC(C)C(O)C1C=CC2C(=O)NC(=O)C2N1Nc1ccccn1` (configuration not stated), for which the z-score was -0.143.
Regarding `C=CCC(OC(C)=O)[C@@H]1[C@@H](N(Cc2cccc3ccccc23)C(=O)c2ccc(-c3ccccc3)cc2)c2cc(OCCCO)ccc2N1C(=O)Cc1ccc2ccccc2c1` (some centres not stated), the z-score was -0.141.
On to `COc1cc(CO)cc(I)c1O[C@H]1C=C(C(=O)NCCO)C[C@@H]2O[C@H]12`, for which the z-score was 3.65.
As for `CC(C)[Si](C#CCCc1ccccc1)(O[C@H](c1ccccc1)c1cn(Cc2ccccc2)nn1)C(C)C`, the figure is -0.0989; as for `O=C1[C@H]2C=C(I)[C@H](C[C@@H]2c2ccccc2)[C@@]12CO2`, 0.849; as for `C=C(/C(=C/C[C@@H](OC(C)=O)c1cccc(OCCO)c1)c1cnc2ccccc2c1)C(C)C`, 0.769.
For `COCCOC(=O)N1C(=O)[C@@]2(c3cc(C#CCC(C(=O)OC)C(=O)OC)ccc31)[C@H](C(=O)Nc1nc3ccccc3s1)[C@H]1C(=O)O[C@H](c3ccccc3)[C@H](c3ccccc3)N1[C@@H]2c1ccc(OCCO)cc1` the value was 1.71; for `C=CCNC(=O)[C@H]1[C@@H]2C(=O)O[C@@H](c3ccccc3)[C@@H](c3ccccc3)N2[C@@H](c2ccc(OCCO)cc2)[C@]12C(=O)Nc1ccccc12`, 0.389.
As for `COC(=O)[C@@]1(Cc2ccc(F)cc2)[C@H]2c3cc(C(=O)N(C)C)n(CCc4ccc(O)c(O)c4)c3C[C@H]2CN1C(=O)c1ccccc1`, the figure is 0.387; as for `C=CC[C@@]12N=C(c3ccc(OCCCO)cc3)O[C@@H]1c1ccccc1N(CCC)C2=O`, 0.69; as for `O=C(NC1CC1)[C@@H]1c2ccccc2C(=O)N(Cc2ccc(OC(F)(F)F)cc2)[C@H]1c1ccc(CO)cc1`, 0.441.
On to `COC(=O)[C@@]1(Cc2ccc(OC)cc2)[C@H]2c3cc(C(=O)N4CCCC4)n(Cc4ccc(C(F)(F)F)nc4)c3C[C@H]2CN1C(=O)c1ccccc1`, for which the z-score was -0.372.
As for `CCC(CC)C(O)C1C=CC2C(=O)N(c3ccccc3)C(=O)C2N1Nc1ccccc1F` (configuration not stated), the figure is -0.62; as for `C=C(COC)C(=O)CC[C@@H](OC(C)=O)c1ccccc1OCCO`, 1.54; as for `[N-]=[N+]=Nc1ccccc1[C@@H]1OC(c2ccc(OCCCO)cc2)=N[C@]1(CCS(=O)(=O)c1ccccc1)C(=O)NCC(O)CO` (some centres not stated), 0.0827.
For `COCCCNC(=O)[C@@]1(Sc2ccc(C)cc2)CC(=O)N(Cc2ccccc2C(F)(F)F)[C@@H]1c1ccc(CO)cc1I` the value was -0.0888; for `COc1ccc([Si](C)(C)[C@H]2[C@H](CC(=O)N3Cc4ccccc4C[C@H]3CO)O[C@@]3(C(=O)N(C)c4ccccc43)[C@@H]2C)cc1`, 5.61; for `CN1C(=O)C2C(C1=O)C1C=C(c3ccc(CO)cc3)C2C(C2CC2)N1C` (configuration not stated), -0.219.
As for `COCCCNC(=O)[C@@]1(CCS(=O)(=O)c2ccccc2)COC(c2ccc(OCCCO)cc2)=N1`, the figure is 0.918; as for `COC(=O)[C@@]1(Cc2ccc(F)cc2)[C@H]2c3cc(C(=O)N4CCCC4)n(Cc4cc(F)cc5c4OCOC5)c3C[C@H]2CN1C(=O)c1ccccc1`, -0.372; as for `O=C1C[C@@](C(=O)NCc2ccccc2)(c2ccc([N+](=O)[O-])cc2)[C@@H](c2ccc(CO)cc2)N1C1CCCCC1`, 0.531.
On to `CCCCC(O)C1C=CC2C(=O)N(c3ccccc3)C(=O)C2N1Nc1ccc([N+](=O)[O-])cc1` (configuration not stated), for which the z-score was -0.219.
For `CC1CC/C=C\[C@H]2OC34C=CCN(C(C)(C)C)C(=O)[C@H]3N(CCCO)C(=O)[C@@H]4C2C(=O)O1` (some centres not stated) the value was 0.203; for `CCCCCC1=C2CNC(Cc3ccccc3)(C(=O)OC)C=C2C(C)C1=O` (configuration not stated), 0.4; for `CCOC(=O)C1=C[C@@H](C(C)(C)C)N(S(=O)(=O)c2ccc(C)cc2)[C@H]1c1ccc(C#N)cc1`, -0.228.
For `COc1ccc([Si](C)(C)[C@@H]2[C@@H](CC(=O)N(CCO)Cc3ccccc3)O[C@]3(C(=O)N(Cc4ccc(I)cc4)c4ccccc43)[C@H]2C)cc1` the value was -0.505.
For `C=CCNC(=O)[C@H]1[C@@H]2C(=O)O[C@@H](c3ccccc3)[C@@H](c3ccccc3)N2[C@@H](c2ccccc2OCCO)[C@]12C(=O)N(C(=O)OCCOC)c1ccc(C#Cc3ccc(OC)cc3)cc12` the value was 1.12.
